The supplement of paper PMC11417369
The full ranking holds about 25,000 sequences; the median of “ln(normalized median fluorescence intensity)” is about 9.3, and the highest 2% start at about 10. The full list was thinned out, with the highest values kept by preference.

Tested on: PF3D7_0420300 AP2 domain 1 (GST-tagged)
Assay: gcPBM binding intensity (ln(normalized median fluorescence intensity)); higher = stronger DNA binding
In short: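 An Agilent 4 × 180k array carrying primer-extended double-stranded 36-bp intergenic genomic probes and negative controls received GST-tagged P. falciparum DNA-binding domains expressed in E. coli, about 25 μg on average, for 1 h. The binding buffer contained 1× PBS, 1% milk, 0.2 mg/ml BSA, 0.5% salmon testes DNA and 0.03% Triton X-100. Binding intensity is the top Masliner-normalised natural-log median intensity across replicate spots of either probe orientation, read after Alexa488 anti-GST antibody staining and a 488 nm scan.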

Sequence	gcPBM binding intensity (ln)
AAAAAAAAAAGACACACACACACACGGAGATATATA [CACACA_site6216]	10.3
TATATATATAAATACACACACACCCTAAAAATATAT [CACACA_site4970]	10.1
TATCTCATAGTATACACACACACACGCGCACATATA [CACACA_site6917]	10.3
CATGCAATATTAAACACACACTCATATAGCACAATA [CACACA_site6182]	9.73
GAGATAAAATAAAACACACACATATATATATAGAAT [CACACA_site2197]	10.1
CTATTTCAGAAACACACACACACAAACAAACATATA [CACACA_site978]	9.93
AATAATATATTTAGGGGTACATAATAATATATTTTA [XGTACX_site8366]	9.27
TTTTTTTTAATATTTTACATTGTCTGTTAACAAATA [CACACA_negctrl_site599]	9.14
CCTTTATATTATAAAAGTACATAATATTTTATAAGT [XGTACX_site1629]	8.96
TTTATATAACAACAAAATGGAAATATATATGTATGT [TGCATGCA_negctrl_site98]	9.53
CACAAAAATAAACACACACACATATATATATATATA [CACACA_site4704]	9.75
TATTTTTAATAAAAACGTACGGAATACAAAAAAAAT [XGTACX_site3477]	9.4
TAAAAGAAATAATATACACACATATATAAAAATAAA [CACACA_site1329]	9.6
CCTAAATTATATTATGCACACTTAAAAATATATTTA [CACACA_site5861]	9.14
TATATATAAAAATATACACACACAAATGTATATATA [CACACA_site7956]	9.54
AAAAATATAATATAATGTACACATAAACAAAAAAAA [XGTACX_site3658]	9.58
AAAAAACAGACATACACACACACACCCATATATATA [CACACA_site3392]	10.2
TTGGCATACAGACACACACACACACCCCCACATATA [CACACA_site590]	10.1
CTTATATATACATATACACACACACCCATATATATA [CACACA_site8705]	10.1
AAAAAAAAAAAAAACACACACATACACCCAAAAATG [CACACA_site4223]	9.84
TATATATAGAAACACACACACACATATATATATATA [CACACA_site4116]	9.96
TAATTTTTTTTAAATACACACTGAAATGTGAATTTT [CACACA_site4476]	8.96
TATATATATATATATACACACATATATATATTTATA [CACACA_site627]	9.39

Sequence	gcPBM binding intensity (ln)
TGGATGTTAATATAGTGTACATTTATAAGTCAGTAT [XGTACX_site2949]	9.45
TTAAACATATATTAAGCACACACAAACAAAAAAACA [CACACA_site8816]	9.9
CATACATACGGACACACACACATATATATATATATA [CACACA_site5598]	9.97
CATAGATACATACACGCACACACATATATATATATA [CACACA_site13]	9.87
TTCATAAGAAGGAACTGTACATATTTTTCATTTTTT [XGTACX_site6770]	9.15
TACCTATAAAAGTACACACACACACGGATATAAATA [CACACA_site6569]	10.3
AAATATAATAAAATGACACACGCATATATATATATA [CACACA_site8900]	9.38
GGGAAATATTGAAACACACACGAACGCACGTATTTC [CACACA_site6258]	9.54
TGCAACAAAATAAACACACACACACCCCCACAAAAA [CACACA_site3388]	10.3
TACATATAAAAGTACACACACACACCCATATATATA [CACACA_site941]	10.2
AGTATTCACTTAATATGTACATATTTATTATAAGAG [XGTACX_site3434]	9.11
AACACCCACAGACACACACACAAAAATGATTAAAAA [CACACA_site2433]	9.83
TTGTACTACAATCCTTTATTTATTTAAACCTGTATG [CACACA_negctrl_site428]	9.14
ACGTTTGATACACATAAAGTTTTCCTTTGAATGTAC [CACACA_negctrl_site106]	9.26
CATATATATAAATACACACACACACCCCTTATAATT [CACACA_site4064]	10.2
TAAACACCCATATAAACACACATATAAACACCCATA [CACACA_site5382]	9.84
ATGTAATATATTATATGTACATATTTTTATGTAGAT [XGTACX_site5945]	9.2
CACAAAAAAAATTATACACACACACCCATATATATA [CACACA_site8255]	9.99
TATTAATACAGACACACACACACACTAATTAAAATA [CACACA_site7967]	10.1
ATATAACTCAAGGGCACACATATACCTTTCCTTTTT [CACACA_site4390]	9.5
GCTTAATACAGAATAACACACAAAATAAATAAATAA [CACACA_site4041]	9.56
TAATCGAAACAAAGAACATGCAAACATATACCTATA [TGCATGCA_site894]	9.6
TTTTATAAATCTAAACGTATCTAAATGAATAATTAA [GTGCAC_negctrl_site44]	8.84

Sequence	gcPBM binding intensity (ln)
AAAACACAATTTATTACACACATATATTATATATTA [CACACA_site1420]	9.49
AAAACATACATATATACACACATATATATATATATA [CACACA_site1852]	9.57
AAAGGAGGGAATTTTTCTAGGTGTGGAGTGCTACTC [XGTACX_negctrl_site63]	9.44
ATATTATTTTAAAGTACACACATATATTGATATATA [CACACA_site7153]	9.39
CTAAAATACGGACACACACACACATATATATATATA [CACACA_site6138]	10.2
TTAAATATAAAAAGTAGTACATTTATATTTACCATA [XGTACX_site2962]	8.96
AAAATTATTTAGTAAGTGCAAAAAAAAAAAAAAAAA	8.78
AACTTGTATTTATACACACACACACTGTCTTTTTTT [CACACA_site7009]	10.3
GGCATACACGGACACACACACACACCGACATATATA [CACACA_site4493]	10.3
AAATAAAACAAACACACACACACATACACAAAAAAA [CACACA_site3849]	10.2
TATATAAATAAACACACACACACCTTATAATTATTA [CACACA_site9345]	9.93
CAAATATATATTTTCTGTACAAATACAATTAATACT [XGTACX_site2694]	9.13
CAACAATTTCGTCATACACACATTCAGAATATAGAT [CACACA_site7166]	9.68
AAGGGGTAAAGAAAAACACACAAAAAATAAAAATAT [CACACA_site361]	9.65
AACATACACATATACACACACACATATATACCTATA [CACACA_site6643]	10.4
ATAAATAAAGGACACACACACACACTAGAAAAAAAA [CACACA_site5450]	10
GTTTAAAAAAATTATCAACTTTAAAAAGGTAACATT [XGTACX_negctrl_site203]	8.99
ACATATACATATATATGTACATAAATATATATATAT [XGTACX_site8630]	9.17
TATATATAAATAAACACACACAAATATAATAAAAAA [CACACA_site3526]	10.1
TCTTTTTTTACTTTCTTTTTTTTTTTTTTTTTTTTT [XGTACX_negctrl_site610]	9.11
ATAAGAAAAAAGAACTGTACTAATAAAATATAAAAA [XGTACX_site3715]	9.3
TACTTTTATATGAATACACACAGGAATATATATATG [CACACA_site3568]	9.48
TACACGCATAAACACACACACACACCCATATATATA [CACACA_site8114]	10.4

Sequence	gcPBM binding intensity (ln)
ACCGTGGGAGGACACACACACACACCCACATATATA [CACACA_site4339]	10.2
GTTATAGAAGCATTCACACACACACCCACATACACA [CACACA_site1465]	10.1
AAAAACAAAAAAGAAGCACACATATATATATATATA [CACACA_site8779]	9.6
TATGGTAACATATGCTGTACAATATAATATGTTTAA [XGTACX_site1601]	9.11
ATATCTTATGTTATCACACACACACGCACAAAACAG [CACACA_site6800]	10.2
AGAAAGGATATTATATGTACATATCTTTGTATTTTT [XGTACX_site5040]	9.36
CCCACAGACGGACACACACACACATATATATATATA [CACACA_site4352]	10.1
TAATTTTTTTAAAAGCGTACATTTAAAAAAAAATAT [XGTACX_site2736]	8.76
CATATCATTGATTATAGTACACATACCATTTTTTAT [XGTACX_site6572]	9.45
ATTTAGAAAAAATATACACACAGCCTAAACATGCAT [CACACA_site4067]	9.64
AACACGCGCGGACACACACACACACCCACATATATA [CACACA_site5252]	10.4
AGATAAAAAAAGTACACACACACATATATTTATATA [CACACA_site7437]	10.1
AAAAAAAAAAAAAAAACACACATTTAGCAATCTACA [CACACA_site3706]	9.32
TATTATTCTACTATTATATTCTATATTATTTATAGT [CACACA_negctrl_site499]	9.37
AATTTTTTTTTTTTTTTTTTTTATATATGTGTGTGT [XGTACX_negctrl_site129]	9.74
AAAAAACACAGACACACACACATATACATACATACA [CACACA_site2666]	10.2
AAAAAAAAAAATATCACACACACATAAATATAAACA [CACACA_site7138]	10.1
TACTTACCAAAATACACACACACACTAGATATATAA [CACACA_site5096]	10.3
AAGAGAAATGGGCACACACACACATATTATAGATAT [CACACA_site6828]	10.2
AATTAAAATAATAATACACACATCATAGAAAAAGAC [CACACA_site292]	10.4
